Bead autofluor: compound fluorescence in toxin protease inhibitor counterscreen; compound autofluorescence counterscreen, microsphere flow cytometry; hits give high values; fluorescence intensity (concentration not given with the values); 360,000 compounds, 3.1% hits; AID 624483; in the data active means fluorescence intensity above about 16000; inconclusive means no clear call, values can overlap the other calls
Anthrax LF prot: blocks Bacillus anthracis lethal factor protease; P15917; multiplex microsphere protease cleavage assay, LF; inhibition, % at 10 µM; 360,000 compounds, 0.12% hits
BoNT A protease: inhibitors of Botulinum neurotoxin A light chain protease; multiplex microsphere protease substrate cleavage, flow cytometry; inhibition, % at 10 µM; 360,000 compounds, 0.17% hits
BoNT-F LC inh: blocks Botulinum neurotoxin F light chain protease; Multiplex microsphere protease cleavage assay, flow cytometry; inhibition, % at 10 µM; 360,000 compounds, 0.22% hits; AID 588497; in the data active means inhibition above about 35%, passing the limit was not always enough; inconclusive means no clear call, values can overlap the other calls
Of the large screens only hits and unclear results are named; the others gave an inactive call. This is a sample that favours compounds with a hit; in the whole collection about 3.5% have one here. Unless noted, no stated cut-off is given here; in the data, active means inhibition above about 30%; inconclusive means no clear call, values can overlap the other calls; inactive means below that.

CCCn1c(SCC(=O)Nc2nnc(C(C)C)s2)nc2c1c(=O)n(C)c(=O)n2C	none
O=C(NCCOc1ccccc1F)C1CCC(=O)N(CCc2cccc(F)c2)C1 (configuration not stated)	none
CCS(=O)(=O)N1CCC(C(=O)Nc2ccc(C(C)=O)cc2)CC1	none
Cc1nc(Nc2ccc3c(c2)OCCO3)c2oc3ccccc3c2n1	none
CC(c1ccccc1)N1CCn2c(nc3cc(NC(=O)c4cccs4)ccc32)C1 (configuration not stated)	none
CC(C)[C@@H](C(=O)N1CCCC1)N1C(=O)N2CCc3c([nH]c4ccccc34)[C@@]2(C)C1=O	none
Fc1ccc(NC(=S)N2CCc3ccccc3C2)c(F)c1	none
Cc1ccnc(NC(=O)CN2C(=O)NC(C)(c3ccc4ccccc4c3)C2=O)c1 (configuration not stated)	Bead autofluor inconclusive
O=S(=O)(c1ccc(F)cc1)N1CCN(c2ncccn2)CC1	none
CCOC(=O)C(C#N)=CN1CCNc2ccccc21	none
COc1ccc(C2C(C(=O)c3cccs3)=C(O)C(=O)N2c2nncs2)cc1 (configuration not stated)	Bead autofluor 22479, BoNT A protease inconclusive
O=C(O)c1cn(-c2ccccc2)nc1-c1cccnc1	Bead autofluor 20326
COc1ccc(S(=O)(=O)N2CCN(C(=O)CC(C)C)CC2)cc1	BoNT-F LC inh 39.8
CC(=O)N1CCN(C(=O)COc2ccc(N(C)S(=O)(=O)c3cccs3)cc2)CC1	none
c1ccc(C2(Cn3ccc4ccccc43)OCCO2)cc1	Bead autofluor 24276, BoNT A protease 35
COc1ccc(CNC(=O)C(c2cccs2)N(C(=O)c2csnn2)C2CC2)cc1 (configuration not stated)	Bead autofluor 24268
CCc1ccc2c(COC(=O)C3CSC4(C)CCC(=O)N34)cc(=O)oc2c1 (configuration not stated)	Bead autofluor inconclusive
COc1ccc(CC(=O)Nc2ccc(S(=O)(=O)Nc3nc(C)cc(C)n3)cc2)cc1	Bead autofluor 19652
CCOc1ccc(-c2nnc(SCc3nc4ccccc4[nH]3)n2N)cc1	Bead autofluor 22829
Cn1c(SCCOc2ccc(Cl)cc2)nnc1-c1ccncc1	Bead autofluor 23566
CC(C)Cn1cnc2c1c(=O)n(CC(=O)NC(=O)NC(C)(C)C)c(=O)n2Cc1ccccc1	none
COc1ccc(N2CCN(S(=O)(=O)/C=C/c3ccccc3)CC2)cc1	none
Cc1ccc(C)c(N(C(=O)Cn2nnc(-c3cccs3)n2)C(C(=O)NC2CCCC2)c2ccncc2)c1 (configuration not stated)	Bead autofluor 24211
O=C(CCN1CCCCC1)c1ccccc1	Bead autofluor 16441, BoNT A protease inconclusive
Cc1nc(N2CCOCC2)c(C#N)c2c1COC(C)(C)C2	Bead autofluor 20542
O=C(/C=C/c1ccccc1[N+](=O)[O-])OCC(=O)N1CCN(c2ccccc2)CC1	none
CCOC(=O)CNc1c(-c2ccc(O)cc2)nc2ccccn12	Bead autofluor 23116
Cc1cccc(-n2c(CCn3nc(C)c([N+](=O)[O-])c3C)n[nH]c2=S)c1	Bead autofluor 16467
CC(C)COc1ccc(-c2nnc(-c3ccncc3)o2)cc1	Bead autofluor 17655
Cc1cc(-n2c(=O)c(C#N)cc3c(=O)n4cccc(C)c4nc32)no1	Bead autofluor 21724
COc1ccc(N2CCN(CCCNC(=O)C3(S(=O)(=O)c4ccc(Cl)cc4)CC3)CC2)cc1	Bead autofluor 26083, BoNT A protease inconclusive
Cc1cc(C(=O)OCC(=O)N2CC(C)OC(C)C2)c(C)n1-c1ccccc1 (configuration not stated)	none
Oc1ccc(Br)cc1C1Nc2ccccc2S1 (configuration not stated)	none
COC(=O)Nc1ccc2c(c1)N(C(=O)CCN1CCN3CCCC3C1)c1ccccc1CC2 (configuration not stated)	BoNT-F LC inh inconclusive
O=C(NCCN1CCOCC1)c1cc2sccc2n1Cc1ccc(F)cc1	none
CSc1ccc(-c2cc3c(c4c2ccn4C)C2CCC3C2)cc1 (configuration not stated)	none
Cc1ccc(S(=O)(=O)N2CCOCC2)cc1NC(=O)COC(=O)/C=C/c1ccco1	none
Cc1cccc2c1NC(=O)/C2=C\C(=O)c1cccs1	Bead autofluor 23425, BoNT A protease inconclusive
COc1ccc(F)cc1-c1cc(C(=O)NCc2ccccc2)[nH]n1	none
Cc1ccccc1OCC(O)COc1ccccc1C	Bead autofluor inconclusive
COc1ccccc1NC(=S)N1CCC(c2nc3ccccc3o2)CC1	none
CC1CN(C(=O)Nc2ccc3c(c2)OCO3)CC(C)O1 (configuration not stated)	Bead autofluor 20354
COc1ccc2nc(SC(C)C(=O)NC3CCCC3)[nH]c2c1 (configuration not stated)	Bead autofluor inconclusive
Cc1ccccc1C(=O)NC1CCN(C(=O)Nc2ccc(F)cc2)CC1	none
COc1ccc(C2C(C(=O)c3cccs3)=C(O)C(=O)N2c2nnc(C)s2)cc1OC (configuration not stated)	none
CCCSc1nnc(CSc2nc3ccccc3s2)n1-c1ccccc1	Bead autofluor 17205
Cc1cc(N2CCN(C(=O)c3ccco3)CC2)n2nc(-c3cccc(Cl)c3)cc2n1	Bead autofluor 16545, BoNT A protease inconclusive
CCOC(=O)C1CCN(Cc2nc(-c3ccc(OC)c(OC)c3)no2)CC1	none
CCOc1ccc(S(=O)(=O)N2CCCCC2)cc1NC(=O)CCNC(=O)c1ccco1	none
COC(=O)c1ccc2c(c1)N(Cc1ccccc1F)C(=O)c1ccccc1S2=O (configuration not stated)	none
Cc1ccc(C)c(OCCn2cc(/C=C(\C#N)C(=O)NCc3cccs3)c3ccccc32)c1	Bead autofluor 22488
Cc1ccc(Cl)cc1N1CCN(CC(=O)Nc2ccc3[nH]c(=O)[nH]c3c2)CC1	Bead autofluor 19567
Cc1c(C(=O)NC2CCC(C)CC2)oc2ccccc12 (configuration not stated)	none
Cn1ccc2c(-c3ccc(C(F)(F)F)cc3)cc3c(c21)C1CCC3O1 (configuration not stated)	none
O=C(CNCc1ccncc1)Nc1cc(S(=O)(=O)N2CCCCC2)ccc1Cl	Bead autofluor 20589
COC(=O)c1c(NC(=O)c2ccc(Br)s2)sc2c1CCC2	Bead autofluor 21623
N#Cc1c(N)nc2c(c1-c1ccncc1)CCCCC2	Bead autofluor 16184
Cc1cccc(C)c1NC(=O)C1(NC(=O)C2CCCN2C(=O)OC(C)(C)C)CCCCC1 (configuration not stated)	Bead autofluor 21811
COc1ccc(C(=O)OCC(=O)N(C)C2CCS(=O)(=O)C2)cc1Br (configuration not stated)	none
CC1CCc2cccc3c2N1c1cc(C#N)c(C#N)cc1O3 (configuration not stated)	Bead autofluor 23863
O=C(c1cccn2c(=O)c3cc(Cl)ccc3nc12)N1CCN(Cc2ccc3c(c2)OCO3)CC1	Bead autofluor 16508
O=C(NCCCN1CCc2ccccc2C1)Nc1ccc(Cl)cc1	Bead autofluor 22133
Cc1ccc(C)c(NC(=O)c2ccccn2)c1	Bead autofluor 20724, BoNT A protease inconclusive
Cc1ccc(S(=O)(=O)N2CCOCC2)cc1NC(=O)COC(=O)CSc1ccc(Br)cc1C	Bead autofluor 22185
CCOc1ccccc1NC(=O)COC(=O)C1COc2ccccc2O1 (configuration not stated)	none
CCCCn1c(N)c(N(CCOC)C(=O)c2cc3c(s2)CCC3)c(=O)[nH]c1=O	none
O=C(Nc1ccc(Cl)c(S(=O)(=O)N2CCCCC2)c1)c1cccnc1	BoNT-F LC inh inconclusive
Cc1ccc(CNC(=O)c2ccc(S(=O)(=O)N3CCCCC3)cc2)cc1	none
COc1ccc(N(CC(=O)NC2CCCC2)C(=O)Cn2nnc(-c3ccc(C)cc3)n2)cc1OC	Bead autofluor 16197
CCOc1ncccc1C(=O)OCC(=O)Nc1cc(C)ccc1C	Bead autofluor 23113
COC(CNC(=O)c1ccc(Cn2c(=S)[nH]c3cc4c(cc3c2=O)OCO4)cc1)OC	none
